This is part of a sample that, as a whole, favours compounds with a hit. Of some 79,000 tested, about 15% had one in any assay. Calls of active or inactive are those of the source. Rule as the data show it: active = growth inhibition above about 70%; inactive = the rest.

This passage reports growth inhibition results from PubChem BioAssay (NCI).

One test in a line: NCI Yeast Anticancer Drug Screen. Data for the bub3 strain (AID 167). Particulars: S. cerevisiae bub3 mutant strain, at 33.0 µM, active compounds read high. In short, it runs like this: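 In this screen, a yeast mutant lacking normal mitotic checkpoint function is challenged with compound. Relative growth versus vehicle gives the inhibition value.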
As to `C/C(=N\O)C1CC2C=C(C#N)C1N(Cc1ccccc1)C2` (stereo not drawn), the growth inhibition is -2% (inactive).
Turning to `O=[N+]([O-])C(=C(Sc1ccccc1)Sc1ccccc1)C(Cl)=C(Cl)Cl`, the growth inhibition was 45% (inactive).
Still for that read-out and setting: for `CCCCCCCCCC/C=C\C(=O)O` the value was -10% (inactive); for `COc1ccc(N=C2C(=O)Nc3ccc(Br)cc32)cc1`, 2% (inactive); for `COc1ccccc1C(=O)OCC1CCCN2CCCCC12` (stereo not drawn), 97% (active).
The same measure, in the same setting: the result for `CC(C)(Br)C(=O)/C=C/c1ccc(Cl)c(Cl)c1` reads -1% (inactive); that for `Nc1ccccc1CC(O)C(=O)O` (stereo not drawn), 70% (active).
As for `CC(=O)N/N=C/C(C)(C)C(C)(C)/C=N/NC(C)=O`, the growth inhibition is -7% (inactive).
On the same count and under the same terms, the result for `CN(C)c1nc2sc3c(c2c(=O)o1)CCCC3` reads 55% (inactive).
On to `CC(C)OC(=O)Oc1ccccc1OC(=O)OC(C)C`, for which the growth inhibition was 7% (inactive).
The same measure, in the same setting: the result for `Cc1ccc(N)c(S)c1` reads 98% (active).
Consider `O=C(O)c1ccccc1NC(=S)c1ccccc1`, for which the growth inhibition was 5% (inactive).
On the same count and under the same terms, the result for `COC(=O)c1ccc(NCC2=CC(=O)C=CC2=O)cc1O` reads 95% (active).
Still for that read-out and setting: for `NC(N)=N/N=C\c1c2ccccc2cc2ccccc12` the value was -44% (inactive); for `COC(=O)CSSCc1ccc([N+](=O)[O-])cc1`, 71% (active).
Still for that read-out and setting: for `CCS(=O)(=O)c1ccc(/C=C/C=N/NC(=S)NCC(C)C)cc1` the value was 4% (inactive); for `N#CC(C(=O)Nc1ccccc1)C1=C(Cl)C(=O)c2ccccc2C1=O` (stereo not drawn), 97% (active); for `C[C@H](CCC(=O)NN)[C@H]1CC[C@H]2[C@@H]3CC[C@@H]4C[C@H](O)CC[C@]4(C)[C@H]3CC[C@]12C`, 1% (inactive).
Consider `CC[n+]1ccc2c(C)c3[nH]c4ccc(O)cc4c3c(C)c2c1`, for which the growth inhibition was 3% (inactive).

Still in this test, the particulars now being: S. cerevisiae bub3 mutant strain, at 50.0 µM (retest, dose inferred, filed as 5.0), active compounds read high.
On to `CCCc1cc(C(=O)OCC)cc(CCC)c1O`, for which the growth inhibition was 77% (active).
On the same count and under the same terms, for `CC(C)[N+]([O-])(CCCNc1c2ccccc2nc2cccc([N+](=O)[O-])c12)C(C)C` the value was 97% (active); for `COc1cc2c3c(cccc3c1)C(=O)N(CCN(C)C)C2=O`, 21% (inactive); for `NC(=O)NN=C(CS)CS`, 15% (inactive).
On the same count and under the same terms, for `Cc1ccc(NC(=O)/C(Cl)=C(\Cl)C(=O)O)cc1C` the value was 99% (active); for `CCN(CC)CC[n+]1ccc2c(C)c3[nH]c4ccc(O)cc4c3c(C)c2c1`, 6% (inactive); for `CC(CC(C)(C)[N+](C)(C)C)[N+](C)(C)C` (stereo not drawn), 99% (active).
Same read-out and setting: the result for `COc1ccc(OC)c2cc3ccccc3cc12` reads 64% (inactive); that for `Nc1ncncc1C(C1=C(O)COC1=O)C1=C(O)COC1=O`, 19% (inactive); that for `CSC1=NNC(SC)=NN1`, 99% (active).
On to `Cc1c(Cl)ccc2c1S(=O)(=O)c1cccc(Cl)c1-2`, for which the growth inhibition was 51% (inactive).
Still for that read-out and setting: the result for `[O-][n+]1c2ccc(O)cc2nc2ccc(Cl)cc21` reads 11% (inactive).
The same measure, in the same setting: for `COc1ccc2ccc3ccccc3c2c1C=O` the value was 11% (inactive).
Same read-out and setting: for `Nc1ccc2c(c1)C(=O)c1cccc(N)c1C2=O` the value was 89% (active); for `O=C(c1ccc(Cl)cc1Cl)C(Cl)Cl`, 96% (active); for `COc1cc(C(=O)/C=C/c2ccccc2O)ccc1O`, 97% (active).
With `O=Cc1cccc2ccc3ccccc3c12`, the growth inhibition was 81% (active).
Still for that read-out and setting: the result for `O=C(Nc1ccc(Cl)cc1)OCC#CCCl` reads 23% (inactive); that for `Cn1ccnc1Oc1ccc(Cl)cc1`, 55% (inactive).
On the same count and under the same terms, for `c1ccc2c(c1)C(=NCCCN1CCCCCC1)c1cccn1-2` the value was -3% (inactive); for `C/C(=N\O)C1CC2C=C(C#N)C1N(Cc1ccccc1)C2` (stereo not drawn), 13% (inactive).
On the same count and under the same terms, for `O=[N+]([O-])C(=C(Sc1ccccc1)Sc1ccccc1)C(Cl)=C(Cl)Cl` the value was 59% (inactive).
Regarding `CCCCCCCCCC/C=C\C(=O)O`, the growth inhibition was 73% (active).
Same read-out and setting: for `COc1ccc(N=C2C(=O)Nc3ccc(Br)cc32)cc1` the value was 85% (active); for `COc1ccccc1C(=O)OCC1CCCN2CCCCC12` (stereo not drawn), 91% (active).
On to `CC(C)(Br)C(=O)/C=C/c1ccc(Cl)c(Cl)c1`, for which the growth inhibition is 56% (inactive).
The same measure, in the same setting: the result for `Nc1ccccc1CC(O)C(=O)O` (stereo not drawn) reads 90% (active); that for `CC(=O)N/N=C/C(C)(C)C(C)(C)/C=N/NC(C)=O`, 16% (inactive).
Same read-out and setting: the result for `CN(C)c1nc2sc3c(c2c(=O)o1)CCCC3` reads 92% (active); that for `CC(C)OC(=O)Oc1ccccc1OC(=O)OC(C)C`, 8% (inactive).
Still for that read-out and setting: for `Cc1ccc(N)c(S)c1` the value was 92% (active).
As to `O=C(O)c1ccccc1NC(=S)c1ccccc1`, the growth inhibition was 79% (active).
On to `COC(=O)c1ccc(NCC2=CC(=O)C=CC2=O)cc1O`, for which the growth inhibition was 98% (active).
Still for that read-out and setting: the result for `NC(N)=N/N=C\c1c2ccccc2cc2ccccc12` reads 14% (inactive); that for `COC(=O)CSSCc1ccc([N+](=O)[O-])cc1`, 98% (active); that for `CCS(=O)(=O)c1ccc(/C=C/C=N/NC(=S)NCC(C)C)cc1`, 50% (inactive).
Same read-out and setting: the result for `N#CC(C(=O)Nc1ccccc1)C1=C(Cl)C(=O)c2ccccc2C1=O` (stereo not drawn) reads 98% (active).
The same measure, in the same setting: for `C[C@H](CCC(=O)NN)[C@H]1CC[C@H]2[C@@H]3CC[C@@H]4C[C@H](O)CC[C@]4(C)[C@H]3CC[C@]12C` the value was 73% (active); for `CC[n+]1ccc2c(C)c3[nH]c4ccc(O)cc4c3c(C)c2c1`, 28% (inactive).
